# Measurements reported in PubChem BioAssay (NCI).
# About 83,000 compounds went through this panel and 20% of them were active in at least one assay; those are over-represented in the sample as a whole.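 For each line, cells grew in 96-well plates with the test compound present at a single concentration for 48 hours.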 Activity calls are given as the source filed them. How the source made its calls: active means growth percent below 10; inactive means the rest.
# Test system: NCI/ADR-RES ovarian
# Test: NCI-60 one-dose screen, 48 h (100 = growth as untreated, 0 = no growth, -100 = all killed)
# Details: 10 µM unless noted
row,SMILES,growth
1,CC1OC(n2c3ccccc3c3c4c(c5c6ccccc6[nH]c5c32)C(=O)N(CCN[C@H]2CCC[C@@H]2N)C4=O)CC(O)C1O (some centres not stated),88.2% (inactive)
2,Nc1c(Br)cc2c(c1Br)Cc1cc(Cl)ccc1-2,95.8% (inactive)
3,C#C[C@]1(O)CC[C@H]2[C@@H]3CC=C4c5sc(-c6cccc(Br)c6)nc5CC[C@]4(C)[C@H]3CC[C@@]21C,91.1% (inactive)
4,O=C1NN(C(=O)c2ccccc2)C(c2ccc(Cl)c(Cl)c2)=C/C1=C\c1ccccc1[N+](=O)[O-],17.7% [6.75 µM] (inactive)
5,NS(=O)(=O)c1ccc(CCn2c(SCC(=O)N/N=C/c3cc4ccccc4[nH]3)nc3ccccc3c2=O)cc1,99.8% (inactive)
6,CC(C)CC(=O)C(CCc1ccccn1)C(C)C (configuration not stated),102% (inactive)
7,Cc1cc(C#Cc2ccc(C(C)(C)C)cc2)ccc1-n1c(/C=C/c2c(Cl)cccc2Cl)nc2ccccc2c1=O,103% (inactive)
8,CCOC(=O)c1ccc(NC(=O)CSC(N)=O)cc1,99.3% (inactive)
9,CCOCCNc1ccc(S(=O)(=O)c2ccc(N)cc2)cc1N,100% (inactive)
10,CC(=O)O[C@@H]1CC2C(C)(C)CCCC2(C)C2=C1C(=O)C(C(C)C)=CC2=O (some centres not stated),15.9% (inactive)
11,CCN(CC)CCCC(C)Nc1c(-c2ccccc2)cnc2cc(Cl)ccc12 (configuration not stated),79.6% (inactive)
12,COc1ccc(CNc2c3ccccc3nc3ccccc23)cc1F,20.8% (inactive)
13,Clc1ccc(-c2cnc3c(-c4ccnc(N5CCNCC5)c4)cnn3c2)cc1,-0.0998% (active)
14,CN(C)N1C(=O)c2c(Cl)c(Cl)c(Cl)c(Cl)c2C1=O,101% (inactive)
15,O=C(Nc1ccc(Cl)cc1)c1cc(-c2ccc(Cl)cc2)c2sc(=O)[nH]c2n1,5.64% (active)
16,COc1cnc2c(c1)C(=O)c1c-2n(CCCN2CCNCC2)c(=O)c2cc(Cl)ccc12,48.1% (inactive)
17,Nc1c(C(=O)C[C@@H](N)CO)ccc2c1C(=O)CCO2,61.2% (inactive)
18,C=C1C(=O)O[C@H]2[C@H]1CC/C(COC(=O)NCc1ccc(Cn3c(=O)sn(CCCl)c3=O)cc1)=C\CC[C@@]1(C)O[C@@H]21,113% (inactive)
19,O=C1/C(=C/N2N=C(c3ccc(Cl)cc3)CC2c2ccccc2O)SC(=S)N1c1cccc(C(F)(F)F)c1 (configuration not stated),56.4% (inactive)

row,SMILES,growth
1,COc1cnc2c(c1)C(=O)c1c-2n(CCCN2CCN(C)CC2)c(=O)c2cc(Cl)ccc12,44.8% (inactive)
2,C[C@H](NC(=O)c1snnc1C1CC1)c1c(F)cccc1Cl,97.8% (inactive)
3,CC(C)(C)c1ccc(OC(=O)Nc2ccccc2)cc1,106% (inactive)
4,N/C(=N\OC(=O)c1ccccc1)C(C(=O)NOC(=O)c1ccccc1)C1CCCCC1 (configuration not stated),45.2% (inactive)
5,CC(C)c1ccc2c(c1)CCC1C2CCCC1(C)NCc1ccccc1 (configuration not stated),62.7% (inactive)
6,Cc1ccncc1NC=O,107% (inactive)
7,Nc1c(N)c2ccccc2c2ccccc12,101% (inactive)
8,O=C1/C(=C/c2cc(F)cc(F)c2)Cc2cc(F)cc(F)c21,98.2% (inactive)
9,CNC(=O)c1c(NC(=O)c2ccc(C(C)C)cc2)sc2c1CCC(=O)C2,-7.01% (active)
10,COc1cc(C2CC(c3ccccc3)=NN2C=O)ccc1Oc1ccnc2cc(Cl)ccc12 (configuration not stated),22.9% (inactive)
11,CO[C@H](C(=O)[C@@H](O)[C@@H](C)O)[C@@H]1Cc2cc3cc(O[C@H]4C[C@@H](O[C@H]5C[C@@H](O)[C@H](O)C(C)O5)[C@H](O)C(C)O4)c(C)c(O)c3c(O)c2C(=O)[C@H]1O[C@H]1C[C@@H](O[C@H]2C[C@@H](O[C@H]3C[C@](C)(O)C(=O)C(C)O3)[C@@H](O)C(C)O2)[C@H](O)C(C)O1 (some centres not stated),76% (inactive)
12,COc1cc(-c2nc(-c3ccc(-c4nc5ccc(F)cc5[nH]4)cc3)no2)cc(OC)c1OC,13.3% (inactive)
13,CC(=O)NC1C(O[C@H]2C[C@H]3[C@@H]4CC=C5C[C@@H](O)CC[C@]5(C)[C@H]4CC[C@]3(C)[C@H]2[C@H](C)C(=O)CCC(C)C)OCC(O)C1O (some centres not stated),88.8% (inactive)
14,O=C(CCl)Nc1ccc2c(c1)C(=O)c1ccccc1C2=O,14.2% (inactive)
15,Cc1csc(N/N=C/c2ccncc2)n1,107% (inactive)
16,COc1ccc(-c2cnc(-c3ccncc3-c3cccc(OC)c3)o2)cc1,10.1% (inactive)
17,C#Cc1cccc(Nc2nc3cc([N+](=O)[O-])ccc3nc2Nc2ccc(O)cc2)c1,24.7% (inactive)
18,COc1cccc(-c2nc3sccn3c2-c2ccnc(NCCN3CCCN(C)S3(=O)=O)n2)c1,84.9% (inactive)
